Reference: PubChem BioAssay
Calls of active or inactive are those of the source.

Assays:
Albumin (Bos taurus) = Albumin (Bos taurus) (UniProt P02769); assay: compounds binding labelled BSA control protein – biochemical, small-molecule microarray, Alexa647 label, 635/667 nm fluorescence, artefact control for SMM control protein annotation, profiling panel (AID 1118); settings: BSA-A647 binding, fluorescence 635 nm, higher = more signal;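 also: score merges 667 nm emission intensity and signal-to-noise per printed compound spot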
[1] = probe aXIP binding to arrayed compounds – biochemical, NeuroSMM set, 635/667 nm fluorescence, primary screen (AID 1119); settings: small-molecule microarray, higher = more signal, called active from +8 up or from −8 down;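 also: probe is the protein aXip251-270 applied at 1 µg/mL to compound-printed slides; binding of probe to printed compounds measured as 667 nm fluorescence plus signal to noise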
[2] = probe aNOTCH3 binding on compound microarray – biochemical, small-molecule microarray, 635/667 nm fluorescence, primary screen (AID 1120); settings: higher = more signal;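 also: probe is a biotin-tagged antibody raised against NOTCH3 rather than NOTCH3 protein; score merges spot fluorescence near 667 nm with spot signal to noise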
[3] = probe aNOTCH2 binding on compound microarray – biochemical, small-molecule microarray, 635/667 nm fluorescence, primary screen (AID 1121); settings: higher = more signal;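 also: score merges feature fluorescence read at 667 nm with its signal to noise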
[4] = molecular target: Carbonic anhydrase 2 (Homo sapiens) (UniProt P00918); assay: compounds binding carbonic anhydrase 2 – biochemical, small-molecule microarray, Alexa647-labelled CAII, profiling panel (AID 1122); settings: CAII-A647 binding fluorescence, higher = more signal
[5] = COS7 lysate on small-molecule microarray, probe aHis, 635 nm (AID 1123); settings: COS7 cell lysate, fluorescence, higher = more signal;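 also: z-score combines 667nm fluorescence intensity with signal-to-noise per printed compound spot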
[6] = probe aLAP1 signal on lysate-treated microarray – cell lysate, small-molecule microarray, COS7 lysate, primary screen (AID 1124); settings: probe aLAP1, fluorescence, higher = more signal;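 also: lysate comes from COS7 cells expressing LAP1 and is applied at 0.3 µg/mL; score merges spot fluorescence near 667 nm with signal-to-noise over triplicate slides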
Sam68 (KHDRBS1) = assay: compounds binding KHDRBS1 protein – biochemical, small-molecule microarray, 635 nm fluorescence, primary screen (AID 1125); settings: higher = more signal;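 also: score merges 667 nm channel intensity with signal to noise over triplicate slides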
[7] = test system: Chordin-like protein 2 (CHRDL2); assay: compounds binding chordin-like 2 – biochemical, small-molecule microarray, 635 nm fluorescence, primary screen (AID 1126); settings: fluorescence 635 nm, higher = more signal;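 also: printed compound slides probed with Chrdl2 protein at 4 µg/mL for 1 h at 4 C; score merges 667 nm emission intensity with signal to noise over three replicate slides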
[8] = molecular target: Concanavalin-A (Canavalia ensiformis) (UniProt P02866); assay: compounds binding concanavalin A lectin – biochemical, small-molecule microarray, Alexa647 label, 635 nm, artefact control for SMM control protein annotation, primary screen (AID 1127); settings: ConA-A647 binding fluorescence, higher = more signal;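 also: z combines 667 nm emission intensity with signal-to-noise across three replicate slides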
[9] = compounds binding Alexa647 anti-His antibody – biochemical, small-molecule microarray, 635 nm fluorescence, artefact control for SMM control protein annotation, primary screen (AID 1128); settings: higher = more signal;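 also: score merges feature fluorescence with signal-to-noise for each printed compound spot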
[10] = test system: Human papillomavirus type 1a E7 protein (residues 1-88); assay: HPV1a E7 small-molecule binders, primary screen, biochemical, small-molecule microarray, residues 1-88, 635 nm (AID 1129); settings: small-molecule microarray binding, fluorescence 635 nm; higher = more signal
[11] = molecular target: Focal adhesion kinase 1 (Homo sapiens) (UniProt Q05397); assay: PTK2 protein binding on printed compound slides – biochemical, small-molecule microarray, 635/667 nm fluorescence, BSA, DTT, primary screen (AID 1130); settings: 635 nm fluorescence, higher = more signal;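 also: composite of spot emission at 667 nm and signal to noise over triplicate slides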
[12] = test system: Fibrinogen (Alexa647-labelled); assay: Alexa647-fibrinogen binding to printed small molecules – biochemical, small-molecule microarray, 635/667 nm fluorescence, artefact control for SMM control-protein annotation, profiling panel (AID 1131); settings: fibrinogen-A647 binding fluorescence, higher = more signal;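 also: z-score merges 667 nm fluorescence with per-spot signal-to-noise over triplicate slides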
[13] = molecular target: Follistatin (Homo sapiens) (UniProt P19883); assay: FST protein binding to printed compounds – biochemical, small-molecule microarray, 635/667 nm fluorescence, primary screen (AID 1132); settings: 635 nm fluorescence, higher = more signal
[14] = molecular target: Fibroblast growth factor 2 (Homo sapiens) (UniProt P09038); assay: basic fibroblast growth factor binding to printed compounds – biochemical, small-molecule microarray, 635/667 nm fluorescence, primary screen (AID 1133); settings: FGF2, fluorescence 635/667, higher = more signal
[15] = JC-1 mitochondrial potential readout, lung cancer cells – cell-based, A549, JC-1 fluorescence, basal, 24 h, 100 nL, profiling panel (AID 1138); settings: higher = more signal;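 also: A549 lung adenocarcinoma cells under basal conditions with no added stimulus; test concentration not given here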
Lefty1 = Lefty1 protein binding to printed compounds – biochemical, small-molecule microarray, 635/667 nm fluorescence, primary screen (AID 1139); settings: fluorescence 635/667, higher = more signal
[16] = test system: wheat germ agglutinin (Triticum aestivum), Alexa647-labelled; assay: Alexa647-WGA lectin binding to printed small molecules – biochemical, small-molecule microarray, 635/667 nm fluorescence, artefact control for SMM control-protein annotation, profiling panel (AID 1140); settings: WGA-A647 binding, 635 nm fluorescence, higher = more signal;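 also: score merges 667 nm feature emission with signal to noise over triplicate slides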
[17] = molecular target: Luciferin 4-monooxygenase (Photinus pyralis) (UniProt P08659); assay: inhibition of purified Photinus pyralis luciferase – biochemical, luminescence, purified enzyme, 2006 set, primary screen (AID 1141); settings: purified firefly luciferase, SteadyGlo luminescence, 30 min; higher = more signal, called active from +8 up or from −8 down;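 also: cell-free assay with purified firefly luciferase at 100 ng per well in PBS; test concentration not given here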
Sequence of Luciferin 4-monooxygenase (Photinus pyralis) (P08659 whole entry, looked up): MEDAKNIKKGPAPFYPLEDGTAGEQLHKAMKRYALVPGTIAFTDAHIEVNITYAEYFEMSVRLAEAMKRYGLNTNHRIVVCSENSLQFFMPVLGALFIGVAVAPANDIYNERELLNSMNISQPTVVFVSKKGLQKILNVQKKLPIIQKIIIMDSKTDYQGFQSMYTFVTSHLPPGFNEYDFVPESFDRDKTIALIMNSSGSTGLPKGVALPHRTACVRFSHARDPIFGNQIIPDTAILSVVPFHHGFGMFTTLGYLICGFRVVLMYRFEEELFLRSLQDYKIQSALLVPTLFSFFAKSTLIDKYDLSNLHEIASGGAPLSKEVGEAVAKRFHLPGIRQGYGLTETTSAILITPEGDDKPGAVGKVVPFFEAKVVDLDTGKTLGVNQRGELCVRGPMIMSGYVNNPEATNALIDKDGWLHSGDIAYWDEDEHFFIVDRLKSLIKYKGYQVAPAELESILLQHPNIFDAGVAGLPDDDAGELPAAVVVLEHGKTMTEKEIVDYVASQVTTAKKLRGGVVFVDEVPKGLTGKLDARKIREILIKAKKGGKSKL

Sequence of Albumin (Bos taurus) (P02769 whole entry, looked up): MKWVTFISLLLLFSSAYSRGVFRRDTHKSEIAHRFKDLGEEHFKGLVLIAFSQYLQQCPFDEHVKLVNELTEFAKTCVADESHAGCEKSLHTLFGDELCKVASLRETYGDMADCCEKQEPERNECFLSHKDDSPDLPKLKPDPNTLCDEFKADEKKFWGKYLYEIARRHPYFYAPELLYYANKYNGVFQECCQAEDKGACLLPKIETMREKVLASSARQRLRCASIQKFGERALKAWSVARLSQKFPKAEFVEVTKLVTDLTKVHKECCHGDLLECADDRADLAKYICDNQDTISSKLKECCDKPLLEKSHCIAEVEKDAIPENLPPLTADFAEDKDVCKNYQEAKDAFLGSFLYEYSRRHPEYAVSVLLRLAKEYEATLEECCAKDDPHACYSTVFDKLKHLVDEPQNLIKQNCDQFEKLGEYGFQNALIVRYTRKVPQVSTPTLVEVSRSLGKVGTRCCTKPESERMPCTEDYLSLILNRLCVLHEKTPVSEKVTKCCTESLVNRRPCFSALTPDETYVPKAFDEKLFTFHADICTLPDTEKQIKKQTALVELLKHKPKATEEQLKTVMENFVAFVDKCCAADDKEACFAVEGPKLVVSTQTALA
Sequence of Concanavalin-A (Canavalia ensiformis) (P02866 whole entry, looked up): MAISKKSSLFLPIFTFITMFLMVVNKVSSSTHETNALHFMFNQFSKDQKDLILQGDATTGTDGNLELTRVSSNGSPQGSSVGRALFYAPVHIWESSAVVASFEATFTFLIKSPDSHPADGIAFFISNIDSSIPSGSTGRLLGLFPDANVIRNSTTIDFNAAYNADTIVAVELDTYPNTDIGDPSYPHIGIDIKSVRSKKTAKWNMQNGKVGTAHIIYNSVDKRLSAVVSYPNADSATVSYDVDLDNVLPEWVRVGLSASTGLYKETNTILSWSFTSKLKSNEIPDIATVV
Sequence of Focal adhesion kinase 1 (Homo sapiens) (Q05397 whole entry, looked up): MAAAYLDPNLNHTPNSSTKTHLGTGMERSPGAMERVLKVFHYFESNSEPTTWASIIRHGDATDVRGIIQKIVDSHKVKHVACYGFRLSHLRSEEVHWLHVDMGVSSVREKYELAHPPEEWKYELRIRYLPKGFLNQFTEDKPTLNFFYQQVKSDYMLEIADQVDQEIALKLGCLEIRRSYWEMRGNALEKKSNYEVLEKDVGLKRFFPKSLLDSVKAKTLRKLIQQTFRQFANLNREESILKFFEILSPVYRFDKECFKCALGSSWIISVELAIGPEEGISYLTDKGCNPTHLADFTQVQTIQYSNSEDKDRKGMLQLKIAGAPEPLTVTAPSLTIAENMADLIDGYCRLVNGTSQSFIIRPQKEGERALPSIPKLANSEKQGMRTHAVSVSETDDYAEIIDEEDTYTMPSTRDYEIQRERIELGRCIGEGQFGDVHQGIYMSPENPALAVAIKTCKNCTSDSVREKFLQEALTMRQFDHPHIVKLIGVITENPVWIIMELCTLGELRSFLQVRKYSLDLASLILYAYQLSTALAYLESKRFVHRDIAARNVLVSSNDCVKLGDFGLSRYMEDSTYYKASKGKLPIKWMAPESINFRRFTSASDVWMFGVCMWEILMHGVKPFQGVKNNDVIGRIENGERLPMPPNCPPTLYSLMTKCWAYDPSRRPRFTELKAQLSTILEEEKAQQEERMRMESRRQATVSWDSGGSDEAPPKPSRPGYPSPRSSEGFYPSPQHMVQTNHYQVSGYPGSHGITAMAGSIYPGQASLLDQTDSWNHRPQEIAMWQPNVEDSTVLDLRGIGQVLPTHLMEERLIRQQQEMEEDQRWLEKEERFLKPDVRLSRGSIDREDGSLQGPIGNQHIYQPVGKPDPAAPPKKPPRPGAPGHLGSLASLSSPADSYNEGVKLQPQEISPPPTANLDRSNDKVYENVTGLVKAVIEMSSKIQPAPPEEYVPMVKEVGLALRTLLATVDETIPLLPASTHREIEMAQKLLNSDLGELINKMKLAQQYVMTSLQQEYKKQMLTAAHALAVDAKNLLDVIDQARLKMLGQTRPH
Sequence of Fibroblast growth factor 2 (Homo sapiens) (P09038 whole entry, looked up): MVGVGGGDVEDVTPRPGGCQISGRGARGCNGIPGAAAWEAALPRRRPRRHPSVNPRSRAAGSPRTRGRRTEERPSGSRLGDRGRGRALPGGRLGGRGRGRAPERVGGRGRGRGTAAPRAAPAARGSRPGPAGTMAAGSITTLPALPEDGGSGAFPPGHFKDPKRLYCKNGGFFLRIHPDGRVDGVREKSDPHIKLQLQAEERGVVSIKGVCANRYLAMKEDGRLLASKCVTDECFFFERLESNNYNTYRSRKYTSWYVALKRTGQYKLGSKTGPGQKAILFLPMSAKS
Sequence of Follistatin (Homo sapiens) (P19883 whole entry, looked up): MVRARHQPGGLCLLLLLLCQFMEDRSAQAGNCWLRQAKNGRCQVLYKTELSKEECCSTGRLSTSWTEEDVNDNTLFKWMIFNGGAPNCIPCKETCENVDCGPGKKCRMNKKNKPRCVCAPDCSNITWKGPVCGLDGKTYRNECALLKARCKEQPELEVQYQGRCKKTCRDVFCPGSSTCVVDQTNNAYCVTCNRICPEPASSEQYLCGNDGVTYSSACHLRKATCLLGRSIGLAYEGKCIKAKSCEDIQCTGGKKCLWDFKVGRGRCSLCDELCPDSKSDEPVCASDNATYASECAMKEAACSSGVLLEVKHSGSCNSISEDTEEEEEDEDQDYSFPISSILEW

Row | Compound | composite z-score (Albumin (Bos taurus)) | composite Z-score [1] | composite z-score [2] | composite z-score [3] | composite z-score [4] | composite z-score [5] | composite z-score [6] | composite z-score (Sam68 (KHDRBS1)) | composite z-score [7] | composite z-score [8] | composite z-score [9] | composite z-score [10] | composite z-score [11] | composite z-score [12] | composite z-score [13] | composite z-score [14] | z-score [15] | composite z-score (Lefty1) | composite z-score [16] | z-score [17]
1 | CCCCCN1CC=CC23O[C@@H]4C=CCCOC(=O)C4[C@H]2C(=O)N(CCCCCO)[C@@H]3C1=O (stereo not given in full) | 0.337 | 0.0269 (inactive) | -0.213 | -0.142 | 0.846 | 0.718 | 0.57 | -1.22 | -0.17 | -0.406 | 0.587 | 0.0287 | -0.383 | 0.302 | -1.03 | -0.347 | 1.4 | -0.582 | 0.796 | 0.0192 (inactive)
2 | O=C1C2C=CC(C(O)Cc3ccccc3)N(n3cnnc3)C2C(=O)N1Cc1ccccc1 (stereo not given) | 1.03 | -0.188 (inactive) | 0.206 | 0.0248 | 0.449 | 1.14 | 0.75 | 0.646 | -0.748 | 0.779 | 1.38 | 0.396 | -0.249 | 0.573 | -0.185 | -0.279 | -1.48 | -0.648 | 1.31 | 0.921 (inactive)
3 | CC(=O)n1cc(C(O)C2C=CC3C(=O)N(c4ccccc4)C(=O)C3N2Nc2ccc([N+](=O)[O-])cc2)c2ccccc21 (stereo not given) | 0.932 | 0.406 (inactive) | 0.0159 | 0.386 | 0.778 | 2.22 | 1.33 | 1.34 | -1.4 | 0.823 | 3.33 | 0.981 | 0.457 | 0.916 | 0.347 | -0.105 | -1.02 | -0.719 | 1.45 | 1.08 (inactive)
4 | CC(C)C(=C=CC[C@@H](O)c1ccc(OCCO)cc1)C[C@@H](O)c1ccccn1 | -0.363 | 1.24 (inactive) | 0.0553 | -0.13 | 0.368 | -0.0995 | 0.33 | 0.726 | 1.38 | 0.817 | -0.449 | -0.251 | -0.542 | 0.819 | 1.58 | 1.78 | -0.306 | 1.51 | -0.187 | -0.069 (inactive)
5 | O=C1C2C=CC(C(O)CCc3ccccc3)N(Nc3ccccc3F)C2C(=O)N1c1ccccc1 (stereo not given) | 0.955 | -0.585 (inactive) | 0.331 | -0.0677 | 0.755 | 2.69 | 0.185 | 1.22 | -0.47 | 0.893 | 1.49 | 1.14 | 1.01 | 0.434 | 1.25 | -0.449 | 0.00533 | 0.0364 | 0.548 | 1.48 (inactive)
6 | O=C1c2ccccc2[C@](Cc2ccccc2I)(C(=O)NCCN2CCOCC2)[C@H](c2ccc(CO)cc2)N1C1CCCCC1 | 0.55 | 0.424 (inactive) | 0.323 | -0.052 | 0.548 | 1.41 | 0.382 | 1.31 | 0.67 | 1.15 | 1.77 | 1.19 | 0.991 | 0.927 | 1.34 | 0.804 | 1.34 | 1.36 | 1.16 | -0.147 (inactive)
7 | CCOC(=O)[C@H]1C/C=C/C[C@H](C(=O)OCC)C(=O)O[C@H]2[C@@H](OC)O[C@H](CO)[C@@H](OC(=O)c3c(OC)cccc3OC)[C@@H]2OC1=O | 0.0961 | 0.338 (inactive) | 0.275 | -0.108 | 0.512 | 1.66 | 0.47 | 1.26 | 0.83 | 0.932 | 0.0181 | 1.12 | 0.523 | 0.661 | 0.706 | 0.418 | -0.927 | 0.639 | 0.0697 | -0.335 (inactive)
8 | O=C1O[C@@H](c2ccccc2)[C@@H](c2ccccc2)N2[C@@H](c3ccccc3OCCO)[C@]3(C(=O)Nc4ccccc43)[C@@H](C(=O)Nc3nc4ccccc4s3)[C@H]12 | 0.827 | 0.703 (inactive) | 1.38 | -0.181 | 0.619 | 2.89 | 0.485 | 1.25 | -0.111 | 1.16 | 0.858 | 1.23 | 0.467 | 0.865 | 0.778 | 0.188 | -2 | 1.62 | 1.17 | -0.237 (inactive)
9 | COC(=O)[C@@]1(Cc2ccccc2)[C@H]2c3cc(C(=O)N(C)C)n(Cc4ccsc4Br)c3C[C@H]2CN1C(=O)c1ccccc1 | 0.928 | -0.502 (inactive) | 0.501 | -0.0597 | 0.586 | 2.66 | -0.0415 | 1.21 | -1.03 | 0.883 | 1.18 | 1.24 | 0.483 | 0.834 | 0.797 | -0.535 | 1.04 | -0.143 | 0.948 | 0.78 (inactive)
10 | O=C(c1ccccc1)N1C(=O)[C@@]2(Cc3ccccc31)N=C(c1ccc(OCCCO)cc1)O[C@H]2c1ccccc1 | -0.85 | 0.718 (inactive) | 0.33 | 0.14 | 0.575 | 2.41 | 1.22 | 1.31 | 0.897 | 1.14 | 1.39 | 1.21 | 1.23 | 0.657 | 1.4 | 1.45 | -1.02 | 0.856 | 0.811 | -1.14 (inactive)
11 | C=CCN1C(=O)[C@@]2(CC=C)N=C(c3ccc(OCCCO)cc3)O[C@H]2c2ccccc21 | 0.272 | 0.33 (inactive) | 0.323 | 0.189 | 0.614 | 3.3 | 1.05 | 1.3 | 1.33 | 1.05 | 2.12 | 1.2 | 0.743 | 0.576 | 1.49 | 1.76 | 2.66 | 1.17 | 0.503 | -9.06 (active)
